TDP1 block: blocks human tyrosyl-DNA phosphodiesterase 1; 0.28% of 350,000 active; Potency, µM (highest dose often 130 µM), for the others: at the top dose activity change, negative = inhibition, actives largely listed as inhibitors; AID 485290; recombinant TDP1, AlphaScreen DNA substrate cleavage; also: potency is read from the fitted curve at half-maximal effect; % is scaled to controls: 0 for no effect and ±100 for the full control effect; nearly all actives have a fitted effect of over 40% in size
Target sequence (Q9NUW8 whole entry, looked up): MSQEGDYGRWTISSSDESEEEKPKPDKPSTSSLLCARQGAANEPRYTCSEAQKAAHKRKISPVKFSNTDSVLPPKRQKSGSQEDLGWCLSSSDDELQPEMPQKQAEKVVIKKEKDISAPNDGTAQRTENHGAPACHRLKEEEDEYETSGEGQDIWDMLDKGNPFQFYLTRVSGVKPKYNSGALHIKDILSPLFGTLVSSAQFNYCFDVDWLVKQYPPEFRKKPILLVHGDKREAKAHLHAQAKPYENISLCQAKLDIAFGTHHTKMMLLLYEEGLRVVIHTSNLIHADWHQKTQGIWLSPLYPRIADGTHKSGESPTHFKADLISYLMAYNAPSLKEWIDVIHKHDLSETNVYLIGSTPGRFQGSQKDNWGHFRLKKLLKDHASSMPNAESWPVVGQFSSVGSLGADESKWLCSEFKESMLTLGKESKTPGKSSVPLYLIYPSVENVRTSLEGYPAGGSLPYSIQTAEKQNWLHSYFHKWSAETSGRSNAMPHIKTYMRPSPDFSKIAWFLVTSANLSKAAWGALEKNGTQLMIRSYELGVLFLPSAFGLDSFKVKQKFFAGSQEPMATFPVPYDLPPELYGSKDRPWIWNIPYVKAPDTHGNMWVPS
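Steps: enzyme plus compound, 15 min RT; add biotin/phosphotyrosine-FITC oligonucleotide (15 nM final), react 5 min; add donor/acceptor beads (10 ug/ml final), 10 min; read AlphaScreen. Tdp1 at 1 nM final.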
DT40 TDP1 CPT: growth inhibition of DT40 Tdp1-/-;hTDP1 cells with camptothecin (screen for TDP1 inhibitors); 12% of 420,000 active; chicken DT40 Tdp1-/-;hTDP1 cells + 20 nM CPT, ATP luminescence, 48 h; Potency, µM (highest dose often 46.2 µM), for the others: top-dose activity change, negative = growth inhibition, usual class: inhibitors; also: potency is read from the fitted curve at half-maximal effect; % is scaled to controls: 0 for no effect and ±100 for the full control effect; nearly all actives have a fitted effect of over 55% in size
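Cell growth measured by CellTiter-Glo luminescence after a minimum 48 h, 37 C compound exposure with 20 nM CPT in Tdp1-knockout DT40 cells stably expressing hTDP1, seeded 400/well; qHTS titration format.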
HepG2 tox: counter-screen for TGF-b inhibitors: cytotoxicity in HepG2 cells; HepG2 CAGA-GFP viability, ATP luminescence, 18 h; Potency, µM (top dose mostly 46.1 µM), without a hit: at the top dose activity change, negative = cytotoxicity, hits mostly cytotoxic; 0.76% of 410,000 active; also: potency is read from the fitted curve at half-maximal effect
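HepG2 CAGA-GFP cells (1000/well, DMEM with 1% FBS) received compound, then TGF-beta at 500 pg/mL final, and were incubated 18 hours at 37 degrees C. Viability was read by CellTiter-Glo luminescence. Media-only wells were set as complete cell-killing and DMSO as no toxicity.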
IL-1B inflam inh: inflammasome signaling inhibition, IL-1 beta readout. THP-1 LPS/ATP IL-1B secretion, AlphaLISA, 16 h; hits give low values. activity change, % at 57.5 µM. AID 743279. 4.7% of 360,000 active; in the data active = activity change below about -50%; inconclusive = mostly about -30% to -49%; also: % is scaled to controls: 0 for no effect and ±100 for the full control effect
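THP-1 cells pretreated 1 hr with compounds (up to 57.5 uM final), then stimulated with LPS (250 ng/mL final) plus ATP (1.25 mM final); secreted IL-1B measured by AlphaLISA after 16 hr, decreased signal indicating inhibition.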
DT40 TDP1 no CPT: qHTS for Inhibitors of human tyrosyl-DNA phosphodiesterase 1 (TDP1): qHTS in cells in absence of CPT; DT40 Tdp1-/- hTDP1 cells, no CPT, ATP luminescence, 48 h; 15% of 420,000 active; AID 686978, 2013; Potency, µM (top dose mostly 46.2 µM), without a hit: top-dose activity change, negative = growth inhibition, hits mostly inhibitors; also: potency is read from the fitted curve at half-maximal effect; % is scaled to controls: 0 for no effect and ±100 for the full control effect; nearly all actives have a fitted effect of over 55% in size
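Seeded 400 DT40-hTDP1 cells/well (vehicle DMSO, no 20 nM CPT); pinned compounds; ≥48 hr at 37 °C; CellTiter-Glo luminescence as viability measure.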
TGFb SMAD3 inh: blocks TGF-b signaling; Potency, µM (highest dose often 46.1 µM), for inactives: top-dose activity, negative = inhibition, usual class: inhibitors; 1.2% of 410,000 active; AID 588855; HepG2 CAGA-GFP TGF-b/SMAD3 reporter, GFP fluorescence, 18 h; TGF-beta stimulated, 500 pg/mL final; also: potency is read from the fitted curve at half-maximal effect; % is scaled to controls: 0 for no effect and ±100 for the full control effect; nearly all actives have a fitted effect of over 65% in size
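Read-out: total well GFP (ex488/em500-530) summed from mean per-cell fluorescence. Cells: HEPG2 CAGA-GFP, 1% FBS DMEM, 18 h at 37 degrees C with 500 pg/mL final TGF-beta. Unstimulated wells served as the full-inhibition control; stimulated DMSO wells = 0%.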
* hit, by the source's call; ? = inconclusive; / = no result shown; [ ] = dose if it differs, or a comment. Most compounds without a hit are left out; they make up all but 18% or so of the library. Unless noted, calls follow the shape of the dose curve; as a rule, active = well fitted curve in the direction sought with a large enough effect; inconclusive = small, poorly fitted or top-dose-only effect, or another doubt; inactive = no such curve, though single readings can be large; an effect the other way counts as inactive or inconclusive.

SMILES	TDP1 block	DT40 TDP1 CPT	HepG2 tox	IL-1B inflam inh	DT40 TDP1 no CPT	TGFb SMAD3 inh
COCC(C)NC(=O)CSc1nc(-c2ccccc2)c(-c2ccccc2)o1 (centres undefined)	7%	12µM*	-37%	4	8.2µM*	-29%
Cc1[nH]nc(C(F)(F)F)c1N=NN1CCOCC1	/	2.6µM*	-38%	-10	3.3µM*	0%
CCCCOC(=O)c1ccc(Nc2nc3ccc(C)cc3n3cnnc23)cc1	-6%	-1%	-3%	/	-22%	9%
COC(=O)[C@@]12C[C@@H](CC(=O)N3CCN(C(=O)C4CC4)CC3)C(=O)N(Cc3cccc4ccccc34)C1=CCC(C)(C)C2	/	?	/	-12	21µM*	/
CC(=O)Nc1ccc(C2C(=O)c3ccccc3C2=O)cc1	/	-26%	-12%	-19	?	7%
COc1cc2c(cc1OC)C(C(=O)Nc1ccccc1N1CCN(C)CC1)C1c3ccccc3CCN1C2=O (centres undefined)	-5%	?	-5%	?	-21%	13%
Cn1c(C(=O)N2CCN(c3ccc(F)cc3)CC2)cc2ccccc21	/	-3%	-1%	6	?	-9%
CN(c1ccc(C(=O)N2CCCCC2)cc1)S(=O)(=O)c1cccs1	1%	?	-17%	0	?	-1%
Cc1cc(C)c(-n2nnnc2SCC(=O)c2cc3ccccc3o2)c(C)c1	4%	-8%	-1%	-2	?	6%
Cc1sc2ncnc(NCCc3ccc(S(N)(=O)=O)cc3)c2c1C	6%	2.9µM*	-9%	-19	1.5µM*	1%
CSc1ccc(CN2CCN(C(=O)c3ccc([N+](=O)[O-])cc3)CC2)cc1	-5%	?	-14%	-25	21µM*	-30%
CC(=O)N1CCN(c2ccc(NC(=O)C(C)Oc3ccc(Cl)cc3Cl)cc2)CC1 (centres undefined)	-5%	?	11%	-16	21µM*	0%
Cn1cccc1/C=N/n1c(-c2ccc(C(C)(C)C)cc2)n[nH]c1=S	10%	8.2µM*	-42%	45	8.2µM*	-24%
COc1ccc(C)cc1NC(=O)Nc1ccc(C(=O)N2CCCC2)cc1	4%	26µM*	-41%	?	?	0%
C[C@@]12C(=O)Nc3cc(Cl)ccc3C(=O)N1[C@H]1c3cc(Br)ccc3OC[C@@H]1[C@@H]2c1ccccc1	0%	15µM*	-18%	-23	23µM*	?
Cc1ccc(NC(=O)CN(C)S(=O)(=O)c2ccc3[nH]c4c(c3c2)CCCC4)c(Cl)c1	4%	?	-35%	/	18µM*	?
O=C(NC(=S)NNC(=O)c1ccco1)c1ccccc1	3%	?	-3%	102	16µM*	-14%
COc1ccc(Br)cc1/C=c1\sc2nc(-c3ccco3)nn2c1=O	/	?	5%	-6	?	10%
CCOC(=O)c1ccc(-c2ccc(/C=C(\C#N)C(=O)NCc3cccs3)o2)cc1	3%	23µM*	-21%	10	18µM*	10%
O=C1CCCc2oc3ccc(NS(=O)(=O)c4cccc5cccnc45)cc3c21	50µM*	?	-3%	26	23µM*	-29%

Screening results from PubChem.
